Compound activity as filed in PubChem.
The list is not random: actives were taken first. Their share in the collection is about 4.7%.
D1 antagonist – Antagonist of Human D 1 Dopamine Receptor: qHTS. D(1A) dopamine receptor (Homo sapiens), P21728. HEK293 TREx D1 cells, calcium flux, dopamine EC80; stronger effect = lower value. activity change, negative = inhibition, % at 10 µM. 360,000 compounds, 3.2% hits; in the data active = activity change below about -30%; also: % is scaled to controls: 0 for no effect and ±100 for the full control effect
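Using tetracycline-induced force-coupled D1 Hek293 cells and a calcium dye, signals were followed for 180 s after compound, then for 180 s after EC80 dopamine, to detect inhibitors.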
TRHR ag – qHTS for Small Molecule Agonists and Allosteric Enhancers of Human TRH Receptor: Primary Screen for Agonists. TRHR cells, calcium flux fluo-8, FDSS agonist mode. activation, % at 2 µM. 360,000 compounds, 0.18% hits; also: 0% is about no effect
Target sequence (P34981 whole entry, looked up): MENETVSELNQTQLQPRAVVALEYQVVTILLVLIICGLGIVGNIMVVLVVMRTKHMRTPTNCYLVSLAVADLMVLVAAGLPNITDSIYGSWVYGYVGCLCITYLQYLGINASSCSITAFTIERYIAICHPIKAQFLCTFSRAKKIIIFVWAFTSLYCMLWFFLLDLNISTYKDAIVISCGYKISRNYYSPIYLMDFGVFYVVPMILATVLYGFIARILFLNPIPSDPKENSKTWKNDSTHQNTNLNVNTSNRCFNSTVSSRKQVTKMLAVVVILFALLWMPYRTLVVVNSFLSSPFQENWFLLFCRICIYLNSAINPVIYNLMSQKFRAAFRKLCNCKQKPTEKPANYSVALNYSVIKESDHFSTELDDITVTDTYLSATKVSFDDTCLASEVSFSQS
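Read-out: compound-evoked intracellular calcium rise in TRHR cells, fluo-8 dye, kinetic FDSS fluorescence at 1 s/cycle following a 10-cycle baseline. Cells cultured overnight before dye loading (30 min–1.5 h, RT).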
D1 potentiator – Potentiators of Human D1 Dopamine Receptor: qHTS | D(1A) dopamine receptor (Homo sapiens), P21728 | HEK293 TREx D1 cells, calcium flux, dopamine EC20 potentiation | potentiation, % at 10 µM | 360,000 compounds, 0.036% hits | AID 504651, 2011; in the data active = potentiation above about 30%; also: 0% is about no effect
TRHR enhancer – qHTS for Small Molecule Agonists and Allosteric Enhancers of Human TRH Receptor: Primary Screen for Enhancers; enhancement, % at 2 µM; TRHR cells, fluo-8 calcium fluorescence, EC20 TRH enhancement; Thyrotropin-releasing hormone receptor (Homo sapiens), P34981; 360,000 compounds, 0.66% hits; AID 493056, 2011; in the data active = enhancement above about 30%; also: 0% is about no effect
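TRHR-expressing cells loaded with fluo-8 calcium dye were read kinetically (ex 480/em 530) during compound addition, then stimulated with an EC20 of TRH (10 nM final). Enhancement of the Gq-mediated intracellular calcium response was scored.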
D1 agonist – Allosteric Agonists of the Human D1 Dopamine Receptor: qHTS | HEK293 T-REx D1 cells, calcium flux, agonist mode | D(1A) dopamine receptor (Homo sapiens), P21728 | activation, % at 2 µM | AID 504660, 2011 | 360,000 compounds, 1% hits; also: 0% is about no effect
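Tetracycline-induced HEK293 TREx D1 cells, force-coupled to calcium signalling, were dye-loaded with a no-wash calcium kit. Compound was pin-added after a 10 s baseline. Fluorescence was read kinetically at 1 cycle/s for 180 s, with calcium rises flagged as agonism.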
Active calls of the source: *; . = no result shown; ! = a repeat was not active. Rule as the data show it, unless noted: active = activation above about 30%; inactive = the rest.

SMILES | D1 antagonist | TRHR ag | D1 potentiator | TRHR enhancer | D1 agonist
CSc1nnc(C)c(/C=C/Nc2ccc(F)cc2)n1 | 0 | 10 | -2 | -2 | 32*
CCC(CC)NCC(O)COc1ccc(Br)cc1 (stereo unspecified) | -5 | 2 | -2 | 6 | 12
Cc1ccc(-c2c(C(=O)N/N=C/c3ccco3)nnn2-c2nonc2N)cc1 | 31 | 0 | 7 | 9 | 94*
COc1ccccc1NC(=O)Cn1c(=O)c(CNc2ccccc2)cc2cc(OC)c(OC)cc21 | 2 | -1 | -2 | 3 | 69*
O=C(Nc1ccc(Cl)cc1Cl)C1CCC(=O)N1Cc1ccccc1Cl (stereo unspecified) | 9 | 0 | -1 | 1 | 37*
c1ccc(Sc2ncnc3c2oc2ccccc23)cc1 | -35* | 0 | -5 | 5 | 1
Cc1ccc(CN2CCC(CNC(=O)Nc3cccc(Cl)c3C)C2)cc1 (stereo unspecified) | -28 | 1 | -1 | -3 | 9
COCC(C)NC(=O)CSc1nc2cc(S(=O)(=O)N3CCCCC3)ccc2o1 (stereo unspecified) | -47* | 1 | -9 | -3 | 4
COc1ccc(N2CC(NC(=O)/C=C\c3ccc4c(c3)OCO4)CC2=O)cc1 (stereo unspecified) | . | 0 | -2 | 4 | -3
COc1ccc(NS(=O)(=O)c2ccc(-c3cnc(C4CC4)o3)cc2)cc1OC | -31* | 0 | -7 | -7 | 17
O=S1(=O)CCN2N=C(C3CC3)SC2=N1 | -2 | 1 | -3 | 0 | 0
COc1ccc(C)cc1Nc1n[n+](-c2ccccc2)c(-c2ccc(NC(C)=O)cc2)s1 | -31* | 0 | -7 | -2 | 1
O=C(Nc1ccc(N2CCN(Cc3ccccc3)CC2)cc1)c1ccco1 | -30* | 0 | -4 | -4 | 4
CCOc1ccc(OCC)c(S(=O)(=O)N2CCN(c3cccc(C)c3C)CC2)c1 | -1 | 0 | -3 | -13 | 1
Cn1c(=O)c2c(SCC(=O)NCc3ccco3)nc(-c3ccccc3F)nc2n(C)c1=O | 2 | 0 | 0 | -3 | 1
OC(COc1ccc(Br)cc1)CN1CCN(c2ccccc2)CC1 (stereo unspecified) | -46* | 1 | -6 | -2 | 12
CCOC(=O)C(Cc1ccccc1)C(=O)Nc1ccc(NC(=O)C(Cc2ccccc2)C(=O)OCC)cc1 (stereo unspecified) | 0 | 1 | -1 | 0 | 5
CCC(C(=O)Nc1ccccc1OC)n1nc(C)c2sc3ccccc3c2c1=O (stereo unspecified) | 12 | 0 | -1 | -4 | 25
COc1ccccc1/C=c1\sc2nc(-c3ccccc3OC)nn2c1=O | -36* | 0 | -1 | 7 | 1
CCCCCOc1ccc(C(=O)OCC(=O)Nc2cc(C)on2)cc1 | -3 | 2 | 6 | 31* | 4
CCOC(=O)C1CCN(C(=O)Cn2nc(CC)n3cccc3c2=O)CC1 | 2 | 1 | -3 | 4 | 2
CCCCN(C)CC(O)Cn1cc(/C=C/C(=O)c2ccc(C)cc2)c2ccccc21 (stereo unspecified) | -18 | 2 | -5 | 1 | 33*
CC(C)NCC(O)Cn1c2c(c3ccccc31)CCc1c-2cnn1-c1ccccc1 (stereo unspecified) | 3 | 2 | -5 | 23 | 25
Fc1ccc(CNC(=S)Nc2cccc(C(F)(F)F)c2)cc1 | -23 | 0 | -12 | 8 | -1
Cc1[nH]c2ccccc2c1/C=N/NC(=O)c1cccc(F)c1 | -66* | 0 | -2 | 25 | 1
SMILES | D1 antagonist | TRHR ag | D1 potentiator | TRHR enhancer | D1 agonist
OC(c1cc(-c2ccc(C(F)(F)F)cc2)nc(C(F)(F)F)c1)C1CCCCN1 (stereo unspecified) | -11 | 19 | 13 | 6 | 158*
COc1ccc(CCNc2ncnc3sccc23)cc1OC | -39* | 0 | -3 | -2 | 25
Cc1nn(C)c(C)c1NC(=O)COc1ccc(Cl)cc1 | -34* | 0 | 1 | 2 | 14
Cc1ccc(S(=O)(=O)N(CC(=O)O)Cc2ccco2)cc1 | 6 | 1 | 26 | -4 | 2
CCn1c(SCc2ccccc2F)nnc1-c1ccncc1 | 5 | 1 | -14 | 12 | 3
CCOc1ccccc1CN1CCCC(C(=O)Nc2cccc(-n3cccn3)c2)C1 (stereo unspecified) | -64* | 0 | -12 | 4 | 49*
Cc1cc(F)ccc1NC(=O)CN1C(=O)CCc2cc(S(=O)(=O)N3CCOCC3)ccc21 | -8 | 0 | 2 | -8 | 0
CCOC(=O)N1CCc2c(sc3c2c(=O)n(-c2ccc(F)cc2)c(=O)n3CC(=O)c2ccc(Cl)cc2)C1 | -7 | 3 | -5 | -2 | 17
COc1ccc(C2C=C(c3ccc(C)cc3)Nc3ncnn32)cc1 (stereo unspecified) | 4 | -1 | -1 | 10 | -1
C=CCC(NCc1ccccc1)c1ccc(OC)cc1 (stereo unspecified) | -34* | 0 | 11 | 5 | 6
CCC(Sc1nc2ccccc2c2nc(CCn3c(C)nc4ccccc43)nn12)C(=O)Nc1ccc(F)cc1 (stereo unspecified) | -42* | 0 | -4 | 2 | 1
O=C(Cc1ccc(S(=O)(=O)N2CCOCC2)s1)Nc1cc(C(F)(F)F)ccc1N1CCCC1 | 0 | -1 | 5 | -10 | 29
COc1ccc(CCNc2ncnc3c2c(-c2ccccc2)cn3-c2ccc(F)cc2)cc1OC | -16 | 0 | -3 | -1 | 6
COCCNC(=O)c1c(N)n(CCCn2ccnc2)c2nc3ccccc3nc12 | -47* | 0 | -9 | 17 | 1
COc1ccccc1NC(=O)c1cc(C(=O)Nc2ccccc2OC)cc([N+](=O)[O-])c1 | 1 | 0 | -11 | -6 | 1
CCOc1ccc(S(=O)(=O)c2cn(C)c3ccccc3c2=O)cc1 | -10 | 0 | 3 | -1 | 5
CCN1CCN(C(c2ccccc2)c2c(O)cc(C)n(CCOC)c2=O)CC1 (stereo unspecified) | 15 | 0 | 0 | 3 | -1
O=C(CNCCc1ccc(Cl)cc1)Nc1ccc(C(=O)N2CCCCC2)cc1 | -16 | 1 | -11 | -2 | 34*
O=C1CN(C(=O)COc2ccc(Br)cc2F)c2ccccc2N1 | -34* | 0 | -3 | 8 | 0
CCc1ccccc1NC(=O)CCC(=O)N1CCSc2ccccc21 | 0 | -1 | -6 | 4 | 1
Cc1ccc(CS/C(Nc2ccccc2C)=C(\C#N)C(=O)NCc2ccco2)c(C)c1 | -24 | 0 | -4 | 17 | 30*
